Screening results from PubChem BioAssay.
Shiga toxin inh: inhibitors of Shiga toxin in Vero cells; 290,000 compounds, 9.2% hits; inhibition, % at 38.7 µM; Vero cells, Shiga toxin protein synthesis inhibition reporter; in the data active = inhibition mostly above about 28%, no sharp cut-off; inactive = mostly below about 43%; also: 0% is about no effect
NS1 inh: influenza NS1 inhibition; Potency, µM (top dose mostly 46.1 µM), inactives show top-dose activity, positive = more growth; 270,000 compounds, 0.4% hits; also: potency is read from the fitted curve at half-maximal effect; actives are rising curves; nearly all actives have a fitted effect of over 50% in size
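Read-out: OD600 growth recovery of NS1-expressing budding yeast. Cells grown overnight at 30C in -URA glucose medium, washed, resuspended and diluted 1:100 in 2% galactose assay medium, pH 6.0. Same strain lacking NS1 served as positive control.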
CHX counter: affects cycloheximide protein synthesis inhibition readout, counter-screen; cell reporter, cycloheximide protein synthesis inhibition counterscreen; 300,000 compounds, 12% hits; max response, %; in the data active = max response mostly above about 13%, no sharp cut-off; inactive = mostly below about 14%; also: read at 38.3 µM for the half of the compounds with a filed dose; 0% is about no effect
LmPK inhibitor: blocks Leishmania mexicana pyruvate kinase activity | purified LmPK, Kinase-Glo ATP luminescence, 1 h | Potency, µM (doses to about 57.5 µM), without a hit: at the highest dose activity change, negative = inhibition, actives largely listed as inhibitors | 290,000 compounds, 0.37% hits; active = well fitted curve in the direction sought with a large enough effect; inconclusive = small, poorly fitted or top-dose-only effect, or another doubt; inactive = no such curve, though single readings can be large; an effect the other way counts as inactive or inconclusive; also: potency is read from the fitted curve at half-maximal effect; % is scaled to controls: 0 for no effect and ±100 for the full control effect
Target sequence (Q27686 whole entry, looked up): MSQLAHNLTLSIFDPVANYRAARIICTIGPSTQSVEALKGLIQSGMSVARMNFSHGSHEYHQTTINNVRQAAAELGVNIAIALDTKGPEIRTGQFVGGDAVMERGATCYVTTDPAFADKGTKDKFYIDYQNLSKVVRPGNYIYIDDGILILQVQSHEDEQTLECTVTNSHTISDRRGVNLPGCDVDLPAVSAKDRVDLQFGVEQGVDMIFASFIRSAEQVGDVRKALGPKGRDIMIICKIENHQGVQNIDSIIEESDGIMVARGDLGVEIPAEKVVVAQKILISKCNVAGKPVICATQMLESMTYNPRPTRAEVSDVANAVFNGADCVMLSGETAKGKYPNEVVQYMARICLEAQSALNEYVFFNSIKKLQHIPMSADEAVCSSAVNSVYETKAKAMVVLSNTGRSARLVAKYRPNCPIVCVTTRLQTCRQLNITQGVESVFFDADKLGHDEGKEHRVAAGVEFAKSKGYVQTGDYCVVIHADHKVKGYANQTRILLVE
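Screened at intermediate enzyme activity to detect both inhibitors and activators: LmPK at 0.1 nM, with a 0.5 nM enzyme column as activation reference. PEP 0.5 mM, ADP 0.1 mM; ATP detected by luminescence after 1 h.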
Tb PYK inh: blocks Trypanosoma brucei pyruvate kinase | AID 624173 | Q57TT1 | 410,000 compounds, 0.12% hits | Potency, µM (highest dose often 76.8 µM), without a hit: at the highest dose activity, negative = inhibition, hits mostly inhibitors | TbPYK enzyme, Kinase-Glo Plus ATP luminescence, 45 min; active = well fitted curve in the direction sought with a large enough effect; inconclusive = small, poorly fitted or top-dose-only effect, or another doubt; inactive = no such curve, though single readings can be large; an effect the other way counts as inactive or inconclusive; also: potency is read from the fitted curve at half-maximal effect; % is scaled to controls: 0 for no effect and ±100 for the full control effect; nearly all actives have a fitted effect of over 50% in size
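Glycolytic pyruvate kinase of T. brucei was incubated with substrate, test compound and 130 uM ADP for 45 minutes at room temperature. Luminescent Kinase-Glo Plus signal was measured after 10 minutes.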
SARS PLpro yeast: SARS-CoV PLP inhibition in yeast | AID 485353 | S. cerevisiae expressing SARS-CoV PLpro, growth rescue | Potency, µM (series often up to 32.9 µM), for the others: at the highest dose activity, positive = growth rescue, usual class: activators | 330,000 compounds, 0.19% hits; also: potency is read from the fitted curve at half-maximal effect; 0% is about no effect; nearly all actives have a fitted effect of over 55% in size
An asterisk follows results filed as active; ? = inconclusive; / = not tested or not shown; + = active, no number; [ ] = another dose, or the depositor's remark. The sample as a whole holds a higher share of hits than the screen did. Unless noted, calls follow the shape of the full dose curve.

SMILES	Shiga toxin inh	NS1 inh	CHX counter	LmPK inhibitor	Tb PYK inh	SARS PLpro yeast
CCOc1cc(/C=N/N=C(N)N)ccc1OCc1ccc(Cl)cc1	-23	5%	-12	-5%	-4%	14%
Cc1nc(-c2cccnc2)sc1C(=O)Nc1ccc(C(F)(F)F)cc1	9	-5%	6	1%	5%	-17%
O=c1[nH]c(O)c(N=Nc2ccc(S(=O)(=O)N3CCOCC3)cc2)c(=O)[nH]1	-5	4%	7	-1%	-4%	0%
CCC(C)(C)NCC(=O)Nc1ccc(OC(F)(F)F)cc1	35	14%	15*	-14%	6%	2%
O=C(NC(=S)NCCc1ccccc1)c1ccccc1	45*	2%	18*	2%	2%	17%
O=C(/C=C/c1ccco1)Nc1ccccc1C(=O)O	99	7%	36	?	?	-1%
COc1cccc(NC(=O)CCC(=O)Nc2cccc(OC)c2)c1	19	17%	-2	5%	-7%	14%
CSc1ncc(Cl)c(C(=O)Nc2ccccc2Cl)n1	-10	0%	-1	0%	5%	2%
CCN(CC(=O)Nc1c(F)cccc1F)C(=O)c1cccc(S(=O)(=O)N(C)c2ccccc2)c1	/	/	/	/	-1%	-1%
O=S(=O)(NCCSc1nnnn1-c1ccccc1)c1ccc(F)cc1	/	/	/	/	0%	/
Cc1ccc(C(=O)NC(=S)NCc2ccco2)cc1	46	/	35*	-3%	5%	15%
COC(=O)c1ccc(NC(=O)c2nn(C)c3c2CS(=O)(=O)c2ccccc2-3)cc1	/	/	/	/	1%	/
Cc1ccc(NC(=O)CSc2nc3ccc(NC(=O)c4ccco4)cc3s2)cc1	/	/	/	/	2%	/
Cc1c(Cl)cccc1NC(=O)CSc1nccn1C	-5	4%	1	1%	5%	2%
O=[N+]([O-])c1ccc(-c2csc(Nc3ccccc3)[n+]2Cc2ccccc2)cc1	29*	26%	33*	-6%	-16%	-36%
COc1ccc(O)c(/C=C(\C#N)C(=O)Nc2ccccn2)c1	53*	-5%	26*	0%	1%	1%
COc1ccc(NC(=O)N2CCOCC2)cc1	/	-2%	-1	0%	4%	2%
O=c1c(O)c(-c2ccc3c(c2)OCO3)oc2ccccc12	22	-9%	34*	5%	2%	-7%
Cc1cc(C)nc(N(C#N)CC(=O)c2ccccc2)n1	48*	2%	37*	-18%	1%	-1%
CCOC(=O)N1C(C)CN(/[N+]([O-])=N/Oc2ccc([N+](=O)[O-])cc2[N+](=O)[O-])CC1C (centres undefined)	32	/	7	/	/	/
COc1ccc(C(C)=O)cc1CN1C(=O)NC(c2ccccc2)(c2ccccc2)C1=O	16	14%	0	4%	1%	0%
c1ccc(OCCn2cnc3ccccc32)cc1	18	-6%	29*	-1%	1%	-6%
CCOC(=O)N1CCN(Cc2nc(-c3ccccc3)no2)CC1	62*	-9%	19	-10%	3%	0%
COc1cc(NCCCn2cnc3c(OCc4ccccc4)ncnc32)cc(OC)c1OC	/	/	/	/	5%	/
Fc1ccc(-c2ccc3nccn3c2)cc1Cl	/	/	/	/	0%	/
SMILES	Shiga toxin inh	NS1 inh	CHX counter	LmPK inhibitor	Tb PYK inh	SARS PLpro yeast
Cc1ccc(-c2cn3c(n2)SCC3)cc1	141*	/	43*	2%	-1%	-4%
COc1cc(NC(=O)CCCN2C(=O)CCn3nc(-c4cn(C)c5ccccc45)cc32)cc(OC)c1	/	/	/	/	-3%	/
Cc1c(C(=O)Nc2ccccc2Br)oc2ccc(S(=O)(=O)N3CCCCCC3)cc12	/	/	/	/	-2%	/
O=C(O)CCn1cc(/C=C/C(=O)c2ccc(Cl)cc2)c(-c2ccc(Br)cc2)n1	-15	-3%	1	5%	3%	-24%
O=C(C1CC(c2ccccc2O)=NO1)N1CCCC1 (centres undefined)	78*	5%	38*	-14%	2%	-1%
COc1ccc(NC(=O)c2sc3nc(C)c(C(=O)Nc4ccc(C)cc4C)c(-c4cccs4)c3c2N)cc1	/	/	/	/	-7%	/
COc1cccc(/C=N/NC(=O)N/N=C/c2cccc(OC)c2O)c1O	/	6%	25*	0%	-5%	7%
Cc1c(Cl)cccc1NC(=O)Cn1nc(C(F)(F)F)c2c1CCC2	/	/	/	/	3%	/
Cn1c(C(=O)NCc2ccccc2)cc2oc3ccccc3c21	85*	-36%	46*	-1%	-6%	-2%
CC(=O)n1nc(-c2ccco2)nc1SCc1ccccc1	36	-34%	19*	-3%	-13%	-45%
CC1(C)CNC(=O)c2sc(NC(=O)c3ccccc3)nc2C1	109*	/	51*	-3%	-9%	-4%
Cc1cc(NC(=O)c2ccc(NC(=O)C(C)C)cc2)no1	77	-12%	32	-5%	-1%	-1%
Cc1ccc(-c2nc(C#N)c(NCCN3CCCCC3)o2)cc1	25*	2%	15*	-2%	4%	0%
Cn1c(-c2ccccc2)cnc1NCc1ccc(F)cc1	39	2%	24*	-4%	5%	1%
Nc1c(Cl)ncnc1N/N=C/c1cccnc1	14	1%	15*	-6%	0%	-4%
COCCNC(=S)N1CCC(C(=O)c2ccc(C)cc2)CC1	14	-4%	8	-3%	-2%	0%
Cc1ccc(S(=O)(=O)CC(=O)Nc2nc3c(C)cccc3s2)cc1	/	/	/	/	-2%[15.4 µM]	/
C/C(CC(=O)Nc1ccc(Cl)cc1Cl)=N\NC(=O)c1ccco1	116*	4%	37*	1%	4%	-11%
Cc1nc(N2CCC(C)CC2)c2nnn(Cc3ccccc3)c2n1	56*	-31%	12	4%	0%	-95%
COC(=O)CCC1(C(N)=O)CCC(=O)c2ccccc21 (centres undefined)	/	/	/	/	-2%	/
Cc1cccc(C(=O)NCCCNC(=O)c2cccc(C)c2)c1	-4	1%	0	3%	-2%	-2%
Cc1ccccc1C(=O)NCCNC(=O)c1ccccn1	14	4%	-4	1%	1%	0%
C=CCn1c(-c2c[nH]c3ccccc23)n[nH]c1=S	24	?	0	22µM*	?	2%
C[C@@H]1CN([C@H](C)CO)C(=O)CCCn2nncc2CO[C@@H]1CN(C)S(=O)(=O)c1ccccc1F	/	/	/	/	2%	/
CC(C)c1ccc(/C=N\NC(=O)c2ccc(Cn3cccn3)o2)cc1	71*	-2%	54*	-1%	-5%	23%
O=C(Nc1cccc(Cl)c1)N1CCN(Cc2ccccc2)CC1	41*	-8%	21*	0%	5%	0%
CCOC(=O)c1ccc(-c2cccc(C(F)(F)F)c2)nc1C	37	-3%	17*	0%	2%	3%
